Inconclusive results are not listed. A number with no mark means an inactive call. Calls of active or inactive are those of the source. Calls follow the shape of the dose curve; as a rule, active = well fitted inhibition curve with a large enough effect in the repeat runs; inconclusive = weak or mixed curves; inactive = no such curve, though single readings can be large or run the other way.
Assay: qHTS assay to identify small molecule antagonists of the thyroid receptor (TR) signaling pathway (AID 743065); also: nearly all actives have a fitted effect of over 55% in size
Details: GH3.TRE-Luc, T3-stimulated luciferase inhibition, 23.5 h; series mostly up to 70.3 µM; activity, negative = inhibition: at the top concentration
Description: U.S. Tox21 Program National Center for Advancing Translational Sciences [NCATS] NIH Chemical Genomics Center [NCGC] U.S. Environmental Protection Agency [EPA] National Institutes of Environmental Health Sciences [NIEHS] National Toxicology Program [NTP] U.S. Food and Drug Administration [FDA] Tox21 Assay Overview: Thyroid receptor (TR), a nuclear hormone receptor, plays an important role in development, proliferation, differentiation, metabolism, brain function, and cardiovascular system. […] To profile the Tox21 10K compound library in TR signaling, a cell-based GH3-TRE-Luc assay (GH3.TRE-Luc cell line, developed by the laboratory of Dr. Albertinka J. Murk, Wageningen University) was used to measure the inhibition of TR. GH3 (rat pituitary tumor) cells stably expressing a TR activity sensor consisting of two TR response elements and a luciferase reporter gene.
Tox21 Assay Protocol Summary: GH3.TRE-Luc cells were dispensed at 1500 cells/4 uL/well into 1536-well white solid bottom plates using a Multidrop Combi dispenser (Thermo Fisher Scientific Inc., Waltham, MA). After the assay plates were incubated at 37 C for 4 hours, 23 nL of library compound or DMSO controls was transferred to the assay plates by a pintool station (Kalypsys, San Diego, CA), followed by addition of 1 ul of T3 (1 nM, final concentration in the wells) to stimulate TR transactivation. The assay plates were incubated at 37 C for 23.5 h, and then 1 uL of CellTiter-Fluor reagent (Promega, Madision, WI) of measuring cytotoxicity was added to each well using a Bioraptr Flying Reagent Dispenser (FRD) workstation (Beckman Coulter, Indianapolis, IN, USA). The plates were incubated at 37 C and 5% CO2 for additional 30 min, and fluorescence intensity was measured by a ViewLux plate reader (PerkinElmer, Shelton, CT). For measuring luciferase reporter gene activity, 4 uL of ONE-Glo Luciferase Assay reagent (Promega) was added to each well using a Bioraptr FRD (Beckman Coulter), followed by 30 min incubation at room temperature. The luminescence intensity of plates was recorded by a ViewLux plate reader (PerkinElmer, Shelton, CT).
% is scaled to controls: 0 for no effect and ±100 for the full control effect.

| Structure (SMILES) | activity, negative = inhibition | Potency |
| --- | --- | --- |
| CC1CC(=O)CC(C)(C)C1 (stereo not given) | 10.6% | – |
| CO[C@@]1(NC(=O)Cc2cccs2)C(=O)N2C(C(=O)O)=C(COC(N)=O)CS[C@@H]21 | – | inactive |
| CC(C)CCOC(=O)c1ccccc1 | 6.9% | – |
| C=CC/C=C/C | 0.977% [at 95 µM] | – |
| CCO | -5.11% [at 95 µM] | – |
| Cc1cc(-c2ccccc2)nnc1NCCN1CCOCC1 | 0.348% | – |
| CC(O)COC(C)(C)C (stereo not given) | 0.128% | – |
| c1ccc(-c2nn[nH]n2)cc1 | 11.8% | – |
| O=C1c2ccccc2C(=O)c2cc(Cl)ccc21 | 31.6% [at 8.44 µM] | – |
| CC(Oc1cc(Cl)ccc1Cl)C(=O)O (stereo not given) | 3.33% | – |
| CN1CCOC(c2ccccc2)c2ccccc2C1 (stereo not given) | -7.14% [at 32.5 µM] | – |
| CN1C[C@@H]2C[C@H]1CN2c1cc2c(cc1F)c(=O)c(C(=O)O)cn2C1CC1 | 0.479% | – |
| C[C@@H](O)C(=O)O | 19.2% [at 95 µM] | – |
| C[C@H]1[C@@H](c2ccccc2)NC(=O)N1C | -1.33% [at 95 µM] | – |
| CCCCCC(C)O (stereo not given) | 4.68% | – |
| CCOCCOCC | 3.94% [at 95 µM] | – |
| CCCCOC(=O)C(C)O (stereo not given) | -0.0035% | – |
| O=C[O][Al]([O]C=O)[O]C=O | 4.16% | – |
| CCCCOCCOC(=O)COc1ccc(Cl)cc1Cl | 5.95% | – |
| NCc1ccc(S(N)(=O)=O)cc1 | 6% [at 32.5 µM] | – |

| Structure (SMILES) | activity, negative = inhibition | Potency |
| --- | --- | --- |
| Nc1nnnn1-c1ccccc1 | 11.3% | – |
| Cc1cccc(Cl)c1 | -1.3% | – |
| CC(C)=CCC[C@@](C)(O)[C@H]1CC=C(C)CC1 | -1.84% | – |
| CC(C)OC(=O)CCC(=O)OC(C)C | 6.72% | – |
| Cn1c(=O)c2c(ncn2CCO)n(C)c1=O | 10.6% | – |
| CC(=O)CCC1=C(C)CCCC1(C)C | -4.95% | – |
| O=C(O)[C@H](O)c1ccccc1 | 7.04% | – |
| Cc1ccc(C(=O)O)cc1[N+](=O)[O-] | 16.7% | – |
| c1ccc2cnccc2c1 | 0.716% | – |
| CCCCCCCCCOC(=O)c1ccccc1C(=O)OCCCCCCCCC | -7.04% | – |
| CCC(=O)CC | -0.822% | – |
| CC1(C)[C@H]2CC[C@](C)(C2)[C@H]1O | 10.6% [at 95 µM] | – |
| O=C=NCC1CCCC(CN=C=O)C1 (stereo not given) | 4.45% | – |
| OC[C@@H](O)C(O)[C@@H](O)CO (stereo not given in full) | 0.902% [at 95 µM] | – |
| C=CCCCCCCCCC(=O)OCCCC | 4.45% | – |
| C=Cc1ccc(C(C)(C)C)cc1 | 2.91% | – |
| Cc1ccc2c(c1)C(=O)c1ccccc1C2=O | -10.7% | – |
| Cc1ccnc(N)c1 | -1.17% | – |
| O=C(CCCCC(=O)Nc1c(I)cc(I)c(C(=O)O)c1I)Nc1c(I)cc(I)c(C(=O)O)c1I | 5.49% | – |
| OC1OCCOC1O (stereo not given) | 1.13% | – |
